Assay outcomes: PubChem, National Center for Advancing Translational Sciences (NCATS)
Shown are actives, neighbours in structure and some others; about 8.3% of the full set was active somewhere.
VP16 counter – VP16 counterscreen qHTS for inhibitors of ROR gamma transcriptional activity; Drosophila S2 Gal4-VP16 UAS-luciferase, luminescence, 20 h; Potency, µM (highest dose often 53.6 µM), for the others: top-dose activity, negative = inhibition, actives largely listed as inhibitors; 3.5% of 310,000 active; AID 2546, 2010;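 further: Gal4-VP16 expression switched on by copper sulfate through the metallothionein promoter; potency means the concentration at half of the fitted maximal effect; on the % scale 0 is the no-effect control and ±100 the full control effect; nearly all actives have a fitted effect of over 50% in size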
Chronic BCR inh – qHTS Assay to Find Inhibitors of Chronic Active B-Cell Receptor Signaling; ABC-DLBCL IkBa-CBG/CBR reporter, luminescence ratio, 4 h; Potency, µM (highest dose often 46.1 µM), for inactives: top-dose activity change, negative = inhibition, actives largely listed as inhibitors; 0.05% of 340,000 active; active means well fitted inhibition curve with a large enough effect in the signal ratio, with a control signal flat, not every such curve was filed as active; inconclusive means small, poorly fitted or top-dose-only effect, or effect the other way, or a change in a side signal; the % refers to the signal ratio;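 further: potency means the concentration at half of the fitted maximal effect; plate controls were basal doxycycline-induced cells for no effect and cells given 10 µM MG132 for full effect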
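TMD8 human ABC-DLBCL cells with doxycycline-inducible IκBα–green luciferase fusion and unfused red luciferase, in 0.5% FBS medium; compounds up to 46 uM, 4 h at 37C. Green/red luminescence ratio, filter-overlap corrected, fitted to concentration-response curves.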
RORg inh – qHTS for inhibitors of ROR gamma transcriptional activity; Nuclear receptor ROR-gamma (Mus musculus), P51450; Drosophila S2 Gal4-RORgamma UAS-luciferase reporter, 20 h; Potency, µM (top dose mostly 53.6 µM), for the others: at the top dose activity change, negative = inhibition, hits mostly inhibitors; 5.4% of 310,000 active; further: potency means the concentration at half of the fitted maximal effect; on the % scale 0 is the no-effect control and ±100 the full control effect; nearly all actives have a fitted effect of over 60% in size
Target sequence (P51450 whole entry, looked up, the tested form may be a part): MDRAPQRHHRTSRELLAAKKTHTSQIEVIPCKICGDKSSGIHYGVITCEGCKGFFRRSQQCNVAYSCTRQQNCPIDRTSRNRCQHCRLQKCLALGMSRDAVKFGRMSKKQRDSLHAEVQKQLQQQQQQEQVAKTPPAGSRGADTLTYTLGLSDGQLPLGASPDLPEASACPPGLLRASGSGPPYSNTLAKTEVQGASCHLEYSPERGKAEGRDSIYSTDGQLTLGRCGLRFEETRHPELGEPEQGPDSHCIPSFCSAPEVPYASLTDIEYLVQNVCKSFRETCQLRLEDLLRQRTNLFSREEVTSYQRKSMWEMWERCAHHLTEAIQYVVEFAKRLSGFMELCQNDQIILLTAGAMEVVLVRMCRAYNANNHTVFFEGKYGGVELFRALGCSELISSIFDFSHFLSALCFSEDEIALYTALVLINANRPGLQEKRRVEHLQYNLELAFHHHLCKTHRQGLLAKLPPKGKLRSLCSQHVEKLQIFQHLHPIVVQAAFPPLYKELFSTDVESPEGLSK
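Schneider cells (Drosophila), stable Gal4 DBD–ROR gamma + UAS-luc; 1 hr cmpd preincubation; Cu2+ induction 700 uM final; 20 hr ambient; luminescence.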
MCF10A rerep – A quantitative high throughput screen for small molecules that induce DNA re-replication in MCF 10a normal breast cells. MCF 10A DNA re-replication, Hoechst nuclear intensity, 48 h. Potency, µM (top dose mostly 46.1 µM), for inactives: top-dose activity, positive = re-replication, hits mostly activators. 2.9% of 350,000 active. AID 624296, 2012; further: potency means the concentration at half of the fitted maximal effect; % of control where 0% means no effect; nearly all actives have a fitted effect of over 50% in size
Giardia killer – Small Molecules that selectively kill Giardia lamblia: qHTS; 0.15% of 340,000 active; Giardia lamblia trophozoite viability; AID 540267, 2011; activity change, % at 7.66 µM, hits read low; in the data active means activity change below about -80%; inconclusive means between about -30% and that limit;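 further: parasites exposed to compound for two days anaerobically before the ATP read; on the % scale 0 is the no-effect control and ±100 the full control effect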
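Viability, read as ATP luminescence: trophozoites at 100 cells/well, compound added, 48 hrs anaerobic at 37 deg C, then 15-30 min room-temperature development before reading.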
SW480 rerep – A quantitative high throughput screen for small molecules that induce DNA re-replication in SW480 colon adenocarcinoma cells; 1.8% of 340,000 active; Potency, µM (series often up to 46.1 µM), for inactives: at the top dose re-replication activation, most hits filed as activators; SW480 DNA re-replication, Hoechst DNA content imaging, 48 h; further: potency means the concentration at half of the fitted maximal effect; % of control where 0% means no effect; nearly all actives have a fitted effect of over 55% in size
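First, 250 cells per well were seeded. Next, compound or vehicle (23 nL) was pinned in, plates sat 48 hr at 37 C. Finally Hoechst was added for 40 min before fluorescence scanning.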
The depositor's hits bear a star; [ ] = dose if it differs, or a comment. Unless noted, the call rests on the fitted dose curve; in most records, active means well fitted curve in the direction sought with a large enough effect; inconclusive means small, poorly fitted or top-dose-only effect, or another doubt; inactive means no such curve, though single readings can be large; an effect the other way counts as inactive or inconclusive.

Results for CCCCn1c(-c2ccc([N+](=O)[O-])cc2)n[nH]c1=S ?
VP16 counter: 8.91µM*; Chronic BCR inh: inconclusive; RORg inh: 2.24µM*; MCF10A rerep: -2.3%; Giardia killer: -20.8; SW480 rerep: 0.8%

What do the screens show for `CCCCCCn1ccc(=N)cc1`?
VP16 counter: 7.08µM*; Chronic BCR inh: 2.3%; RORg inh: -35.6%; MCF10A rerep: 2.4%; Giardia killer: 2.3; SW480 rerep: -4.6%

How did COc1ccccc1C1(CC(=O)Nc2nccs2)CCOC(C(C)C)C1 (centres undefined) do in these assays?
VP16 counter: -7.6%; Chronic BCR inh: inconclusive; RORg inh: 11.2µM*; MCF10A rerep: 28.0%; Giardia killer: -6.6; SW480 rerep: inconclusive

How did CCOc1ccc(NC(=O)Nc2cccc(C(=O)O)c2)cc1 do in these assays?
VP16 counter: 5.01µM*; Chronic BCR inh: inconclusive; RORg inh: 5.01µM*; MCF10A rerep: 9.7%; Giardia killer: inconclusive; SW480 rerep: -4.6%

What do the screens show for `O=C(Nc1ccc(Cl)c(Cl)c1)Nc1ccccc1C(=O)O`?
VP16 counter: inconclusive; Chronic BCR inh: inconclusive; RORg inh: inconclusive; MCF10A rerep: 6.6%; Giardia killer: -15.2; SW480 rerep: 7.9%

What do the screens show for `N#Cc1c(N)nc2c(c1-c1ccco1)CCCCC2`?
MCF10A rerep: inconclusive; Giardia killer: 1.1; SW480 rerep: 23.8%

What do the screens show for `S=C(NCCN(C1CCCCC1)C1CCCC1)Nc1cccc(Cl)c1`?
VP16 counter: inconclusive; Chronic BCR inh: inconclusive; RORg inh: 17.8µM*; MCF10A rerep: inconclusive; Giardia killer: -7.3; SW480 rerep: inconclusive

How did O=C(Nc1ccc(Cl)cc1)Nc1ccccc1C(=O)O do in these assays?
VP16 counter: 11.2µM*; Chronic BCR inh: inconclusive; RORg inh: 7.08µM*; MCF10A rerep: 24.6%; Giardia killer: inconclusive; SW480 rerep: inconclusive

What do the screens show for `CCOc1ccc(NC(=O)c2cnccn2)cc1`?
VP16 counter: inconclusive; Chronic BCR inh: inconclusive; RORg inh: inconclusive; MCF10A rerep: -1.9%; Giardia killer: inconclusive; SW480 rerep: -1.0%

Results for COc1ccc(/C=C2\SC(=O)N(CCNC(=O)Cn3[nH]c(=O)c4ccccc4c3=O)C2=O)cc1 ?
Chronic BCR inh: inconclusive; MCF10A rerep: inconclusive; Giardia killer: -16.1; SW480 rerep: 1.9%

What do the screens show for `Cc1nnc(SCC2=C(C(=O)O)N3C(=O)C(NC(=O)Cn4ncc(Cl)c4C)C3SC2)s1` (centres undefined)?
VP16 counter: -7.5%; Chronic BCR inh: 3.4%; RORg inh: 12.7%; MCF10A rerep: -0.7%; Giardia killer: -8.5; SW480 rerep: -11.9%

What do the screens show for `COc1ccc(/C=C2\SC(=S)N(CC(=O)OCC(=O)Nc3cc(Cl)cc(Cl)c3)C2=O)cc1`?
VP16 counter: -9.0%; Chronic BCR inh: -1.4%; RORg inh: -20.1%; MCF10A rerep: -2.6%; Giardia killer: 6.5; SW480 rerep: inconclusive

How did Cc1nonc1CC(=O)NC1CCCc2c1cnn2-c1ccc(F)cc1F (centres undefined) do in these assays?
VP16 counter: 0.8%; Chronic BCR inh: 0.6%; RORg inh: 37.6%; MCF10A rerep: 0.9%; Giardia killer: -9.9; SW480 rerep: -7.9%

What do the screens show for `CC(C)Cc1cc(C(=O)O)c2ccccc2n1`?
MCF10A rerep: -9.5%; Giardia killer: -4.5; SW480 rerep: -16.4%
